Structures are written as SMILES. Out of some 75,000 compounds screened, about 5,700 (7.6%) were called active. Entries that show only a call come without a potency. About 7% were inconclusive and are not listed. The full list was thinned out, with actives kept by preference. Unmarked numbers belong to inactive results. The call rests on the fitted dose curve; in most records, active means well fitted inhibition curve with a large enough effect; inconclusive means small, poorly fitted or top-dose-only effect; inactive means no such curve, though single readings can be large or run the other way.

Consider 26 compounds from PubChem BioAssay AID893 (National Center for Advancing Translational Sciences (NCATS), 2007).
Potency means the concentration at half of the fitted maximal effect.

In the assay the target is 3-hydroxyacyl-CoA dehydrogenase type-2 (Homo sapiens) (UniProt Q99714). The assay can be described thus: qHTS Assay for Inhibitors of HSD17B4, hydroxysteroid (17-beta) dehydrogenase 4.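 Further: the protocol describes HADH2 (HSD17B10) and not the HSD17B4 of the title; nearly all actives have a fitted effect of over 70% in size.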 The conditions noted are these: recombinant HSD17B10, NADH fluorescence kinetic; series mostly up to 57.1 µM. In outline: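 Activity followed as NADH fluorescence increase (ex 360, em 450 nm) every 30 seconds for 4 min, using final 90 uM beta-hydroxybutyryl CoA and 1 mM NAD+. Recombinant His-tagged enzyme, 20 nM, pH 9.0 Tris buffer, 15 min compound preincubation.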
On the technique in general: qHTS replaces the single test concentration by a dilution series.
Regarding `CN(CCCNC(=O)CN1C(=O)CC(C)(C)S(=O)(=O)c2ccccc21)C1CCCCC1`, the Potency result is “inactive”.
`Cc1nc2cnc(N3CCN(C)CC3)nc2n(CCC#N)c1=O`: the Potency was 31.6 µM (active).
For `Cc1csc(NC(=O)NC2(C(F)(F)F)Oc3ccccc3O2)n1`, the Potency was 25.1 µM (active).
Still for that read-out and setting: for `COC(=O)N1CCC2(CCCN(c3ccncc3)C2)CC1` the value was “inactive”; for `CC(C)c1ccc(OCC(O)Cn2cnc3ccccc32)cc1` (stereo unspecified), “inactive”; for `Cc1nnc(SCC(=O)NCc2ccccc2)s1`, “inactive”.
For the compound `O=C(c1ccco1)N1CCN=C1SCc1cccc(Cl)c1`, the Potency entry was “inactive”.
For `CCOC(=O)CSc1nnc(CNC(=O)c2cccs2)n1-c1cc(OC)ccc1OC`, the Potency result is “inactive”.
As to `CC(C)C1=CC2=CC[C@@H]3[C@](C)(CO)CCC[C@]3(C)C2CC1` (stereo partly specified), the Potency result was “inactive”.
On to `Cc1cc(C)nc(NC(=O)Nc2ccccc2C(F)(F)F)n1`, for which the Potency entry is “inactive”.
The same measure, in the same setting: the result for `CC1OC2C(OC1C)N(S(C)(=O)=O)CCN2S(C)(=O)=O` (stereo unspecified) reads “inactive”.
On to `COc1ccccc1-c1nc(N2CCN(C)CC2)c2ccccc2n1`, for which the Potency entry is “inactive”.
Turning to `Cc1ccc(Cn2c(NC(=O)c3ccco3)nc3ccccc32)cc1`, the Potency was 15.8 µM (active).
For the compound `Cc1cc(N2CCCC2)n2nc(C)c(-c3ccccc3)c2n1`, the Potency entry is “inactive”.
The same measure, in the same setting: for `COc1ccc(NC(=O)c2ccc(OC)cc2)cc1` the value was “inactive”.
As to `CCCCNC(=O)CSc1nnc(-c2ccco2)n1C`, the Potency entry was “inactive”.
For the compound `Fc1ccc(-c2nnc(CSc3nnc(-c4ccc5c(c4)OCO5)o3)o2)cc1`, the Potency entry is “inactive”.
In the case of `COC(=O)NC(c1ccccc1)[C@]1(C(C)=O)CCCC1=O` (stereo partly specified), the activity change, negative = inhibition is 3.19% [at 11.4 µM].
Turning to `COc1ccc(-n2nnc3c(=O)n(CC(=O)OCc4ccccc4)cnc32)cc1`, the Potency entry was “inactive”.
The same measure, in the same setting: for `O=C(CCS(=O)(=O)Cc1ccccc1F)NCCCN1CCCCC1` the value was “inactive”.
`O=C(CCC(=O)c1cccs1)NCc1ccccc1`: the Potency result is “inactive”.
As for `C[C@]12C=CC(=O)C=C1CC[C@@H]1[C@@H]2C(=O)C[C@@]2(C)[C@H]1CC[C@]2(O)C(=O)CO`, the Potency is 15.8 µM (active).
Consider `C=CCn1c(C(C)NC(=O)CC)nc2ccccc21` (stereo unspecified), for which the Potency result is “inactive”.
Regarding `CCn1c(=N)c(C(=O)NCCCOC)cc2c(=O)n3cccc(C)c3nc21`, the Potency is 31.6 µM (active).
Same read-out and setting: the result for `CCN(CC(=O)NCc1cccs1)c1nnnn1-c1ccccc1` reads “inactive”.
Turning to `CCCn1c(=O)c2[nH]c(C3CCCC3)nc2n(CCC)c1=O`, the Potency entry was “inactive”.
